Data on 3 compounds can be found in PubChem BioAssay (EPA / NIEHS).

Read-out in experiment [1]: Interleukin-1 alpha (IL1a), IL1A (gene 3552)
Kind of experiment: BSK_KF3CT_IL1a: BioMAP Diversity Plus: KF3CT Assay for Interleukin-1 alpha (IL1a) Biomarker Activity (AID 2283070). The conditions noted are these: primary human keratinocytes with fibroblasts; actives raise or lower the signal. The essentials:
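Chemicals were dosed onto co-cultured human keratinocytes and foreskin fibroblasts, IL-1a was quantified by ELISA at 24 h, and activity was fitted in both directions relative to DMSO controls.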

Read-out in experiment [2]: TIMP metallopeptidase inhibitor 2 (TIMP2), TIMP2 (gene 7077)
Kind of experiment: BSK_KF3CT_TIMP2: BioMAP Diversity Plus: KF3CT Assay for TIMP metallopeptidase inhibitor 2 (TIMP2) Biomarker Activity (AID 2283071). To be noted: primary human keratinocytes with fibroblasts; actives raise or lower the signal. The essentials: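 Cells: human keratinocytes co-cultured with foreskin fibroblasts. Treat with chemical, 24 h. Measure TIMP-2 by ELISA; fit curves bidirectionally vs DMSO baseline.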

Read-out in experiment [3]: C-C motif chemokine 2 (Homo sapiens) (UniProt P13500)
Kind of experiment: BSK_KF3CT_MCP1: BioMAP Diversity Plus: KF3CT Assay for Monocyte Chemoattractant Protein 1 (MCP1/CCL2) Biomarker Activity (AID 2283073). To be noted: primary human keratinocytes with fibroblasts; actives raise or lower the signal. The method in brief:
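ELISA readout of MCP-1 after 24 h chemical dosing of a human skin primary co-culture of keratinocytes and foreskin fibroblasts. Activity was fitted in both directions against DMSO.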

Read-out in experiment [4]: Matrix Metallopeptidase 9 (MMP9), MMP9 (gene 4318)
Put plainly: BSK_KF3CT_MMP9: BioMAP Diversity Plus: KF3CT Assay for Matrix Metallopeptidase 9 (MMP9) Biomarker Activity (AID 2283074). The conditions noted are these: primary human keratinocytes with fibroblasts; actives raise or lower the signal. The essentials: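 Human keratinocyte/foreskin fibroblast co-culture; compound added; 24 h; MMP-9 by ELISA; bidirectional fit vs DMSO baseline.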

Read-out in experiment [5]: urokinase plasminogen activator (uPA), PLAU (gene 5328)
Kind of experiment: BSK_KF3CT_uPA: BioMAP Diversity Plus: KF3CT Assay for urokinase plasminogen activator (uPA) Biomarker Activity (AID 2283075). The conditions noted are these: primary human keratinocytes with fibroblasts; actives raise or lower the signal. The essentials: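 ELISA readout of uPA, analyzed for signal gain or loss relative to DMSO, from a human primary keratinocyte–foreskin fibroblast co-culture measured 24 h after chemical treatment.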

Read-out in experiment [6]: CD40, CD40 (gene 958)
Put plainly: BSK_LPS_CD40: BioMAP Diversity Plus: LPS Assay for CD40 Biomarker Activity (AID 2283076). To be noted: primary human HUVEC with PBMC; actives raise or lower the signal. The essentials: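 Cells were dosed, incubated 24 h, then assayed for CD40 by ELISA. Gain or loss of signal was analysed relative to DMSO controls. The culture paired human umbilical vein endothelium with peripheral blood mononuclear cells.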

Read-out in experiment [7]: E-selectin (Homo sapiens) (UniProt P16581)
Kind of experiment: BSK_LPS_Eselectin: BioMAP Diversity Plus: LPS Assay for Eselectin Biomarker Activity (AID 2283077). To be noted: primary human HUVEC with PBMC; actives raise or lower the signal. The method in brief:
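Primary human vascular co-culture (endothelium plus PBMC) was dosed with chemical, then E-selectin quantified by ELISA at 24 h. Endpoint values derive from bidirectional curve fitting relative to DMSO.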

Read-out in experiment [8]: Interleukin-8 (IL8), CXCL8 (gene 3576)
Kind of experiment: BSK_LPS_IL8: BioMAP Diversity Plus: LPS Assay for Interleukin-8 (IL8) Biomarker Activity (AID 2283078). The conditions noted are these: primary human HUVEC with PBMC; actives raise or lower the signal. The essentials: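 Readout is IL-8 by ELISA, taken 24 h after compounds were added to LPS-stimulated endothelial/PBMC co-cultures. Both increases and decreases relative to DMSO control were scored through bidirectional fitting.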

The nature of experiment [9]: BSK_LPS_SRB: Viability Assessment in the BioMAP Diversity Plus: LPS Assay (AID 2283079).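 Note: total protein by sulforhodamine B absorbance as a cytotoxicity measure; measured one day after compound addition; fitted in both directions against DMSO so loss or gain of signal counts.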 To be noted: primary human HUVEC with PBMC. The essentials:
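Readout is SRB absorbance at 560 nm (0.1% stain, TCA-fixed parallel cultures) as a total-protein cytotoxicity measure. Cells: primary human umbilical vein endothelium plus peripheral blood mononuclear cells, 24 h after chemical exposure; DMSO served as baseline.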

Read-out in experiment [10]: Interleukin-1 alpha (IL1a), IL1A (gene 3552)
Kind of experiment: BSK_LPS_IL1a: BioMAP Diversity Plus: LPS Assay for Interleukin-1 alpha (IL1a) Biomarker Activity (AID 2283080). The conditions noted are these: primary human HUVEC with PBMC; actives raise or lower the signal. The method in brief:
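ELISA read-out of IL-1 alpha from a human primary vascular co-culture (endothelium plus PBMC) under LPS, sampled 24 hours post-dosing. Activity was fitted in both directions relative to DMSO controls.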

Read-out in experiment [11]: Monocyte Chemoattractant Protein-1 (MCP1), CCL2 (gene 6347)
Kind of experiment: BSK_LPS_MCP1: BioMAP Diversity Plus: LPS Assay for Monocyte Chemoattractant Protein-1 (MCP1) Biomarker Activity (AID 2283081). To be noted: primary human HUVEC with PBMC; actives raise or lower the signal. The essentials: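 Human endothelial–PBMC co-cultures were dosed with chemical, then LPS-driven MCP-1 levels were quantified by ELISA at 24 h. Activity in either direction was fitted versus DMSO negative control.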

Experiment [12] is described as follows: BSK_LPS_PGE2: BioMAP Diversity Plus: LPS Assay for Prostaglandin E2 (PGE2) Biomarker Activity (AID 2283082). To be noted: primary human HUVEC with PBMC; actives raise or lower the signal. The essentials:
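LPS-activated HUVEC/PBMC co-culture; cmpd dosed, 24 h; PGE2 by ELISA; bidirectional fit vs DMSO; SRB (0.1%, TCA-fixed, 560 nm) in parallel plates for overt cytotox.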

Read-out in experiment [13]: Macrophage colony-stimulating factor (MCSF), CSF1 (gene 1435)
Kind of experiment: BSK_LPS_MCSF: BioMAP Diversity Plus: LPS Assay for Macrophage colony-stimulating factor (MCSF) Biomarker Activity (AID 2283083). To be noted: primary human HUVEC with PBMC; actives raise or lower the signal. The essentials: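 ELISA readout of M-CSF after 24 h compound exposure in a human endothelial/PBMC co-culture. Activity, in either direction, is fitted relative to DMSO vehicle.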

Read-out in experiment [14]: Tissue Factor, F3 (gene 2152)
Kind of experiment: BSK_LPS_TissueFactor: BioMAP Diversity Plus: LPS Assay for Tissue Factor Biomarker Activity (AID 2283084). To be noted: primary human HUVEC with PBMC; actives raise or lower the signal. The method in brief:
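ELISA signal for cell-surface Tissue Factor (CD142) was read 24 h after compound dosing of an LPS-stimulated human endothelial–PBMC primary co-culture. Gain or loss of signal was scored relative to DMSO.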

Read-out in experiment [15]: Tumor necrosis factor (Homo sapiens) (UniProt P01375)
Kind of experiment: BSK_LPS_TNFa: BioMAP Diversity Plus: LPS Assay for Tumour Necrosis Factor alpha (TNFa) Biomarker Activity (AID 2283085). To be noted: primary human HUVEC with PBMC; actives raise or lower the signal. The essentials:
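Read-out is ELISA of TNFa in primary human endothelial cell–PBMC co-cultures at 24 h after compound. Activity in either direction was fitted against DMSO.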

Read-out in experiment [16]: Vascular cell adhesion molecule 1 (VCAM1), VCAM1 (gene 7412)
Kind of experiment: BSK_LPS_VCAM1: BioMAP Diversity Plus: LPS Assay for Vascular cell adhesion molecule 1 (VCAM1) Biomarker Activity (AID 2283086). To be noted: primary human HUVEC with PBMC; actives raise or lower the signal. The method in brief:
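HUVEC + PBMC co-culture, LPS system; compound 24 h; VCAM-1 by ELISA; bidirectional fit vs DMSO control; parallel SRB (0.1%, TCA-fixed, 560 nm) for cytotoxicity.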

Read-out in the next experiment: CD38, CD38 (gene 952)
Put plainly: BSK_SAg_CD38: BioMAP Diversity Plus: SAg Assay for CD38 Biomarker Activity (AID 2283087). The conditions noted are these: primary human HUVEC with PBMC; actives raise or lower the signal. The method in brief:
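Human HUVEC plus PBMC co-culture stimulated with superantigen; CD38 measured by ELISA 24 h after chemical dosing. Fluorescence read-out, bidirectional fit against DMSO; cytotoxicity tracked in parallel by SRB and Alamar Blue.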

Read-out in experiment [17]: CD40, CD40 (gene 958)
Kind of experiment: BSK_SAg_CD40: BioMAP Diversity Plus: SAg Assay for CD40 Biomarker Activity (AID 2283088). To be noted: primary human HUVEC with PBMC; actives raise or lower the signal. The method in brief:
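Compounds were dosed onto a human primary endothelial–PBMC co-culture, and after 24 h CD40 was quantified by ELISA using a fluorescence signal. Activity in either direction was fitted relative to DMSO.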

Read-out in a further experiment: CD69, CD69 (gene 969)
Kind of experiment: BSK_SAg_CD69: BioMAP Diversity Plus: SAg Assay for CD69 Biomarker Activity (AID 2283089). The conditions noted are these: primary human HUVEC with PBMC; actives raise or lower the signal. The method in brief: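 Endothelial/PBMC co-culture; chemical added; 24 h incubation; CD69 ELISA with fluorescence detection; bidirectional fit vs DMSO.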

Where “and” joins values, the source holds several entries; their conditions need not be identical. Equal values may be shown once. The source holds several records for some structures; these can differ, active in one and inactive in another. Calls of active or inactive are those of the source. Rule for the calls: active = hit-call score of the fitted dose curve at least 0.9, where 1 is the maximum; inactive = score below 0.9.

The term AC50 denotes the midpoint of the concentration-response curve, whichever way the signal moves.

Sequence of E-selectin (Homo sapiens) (P16581 whole entry, looked up): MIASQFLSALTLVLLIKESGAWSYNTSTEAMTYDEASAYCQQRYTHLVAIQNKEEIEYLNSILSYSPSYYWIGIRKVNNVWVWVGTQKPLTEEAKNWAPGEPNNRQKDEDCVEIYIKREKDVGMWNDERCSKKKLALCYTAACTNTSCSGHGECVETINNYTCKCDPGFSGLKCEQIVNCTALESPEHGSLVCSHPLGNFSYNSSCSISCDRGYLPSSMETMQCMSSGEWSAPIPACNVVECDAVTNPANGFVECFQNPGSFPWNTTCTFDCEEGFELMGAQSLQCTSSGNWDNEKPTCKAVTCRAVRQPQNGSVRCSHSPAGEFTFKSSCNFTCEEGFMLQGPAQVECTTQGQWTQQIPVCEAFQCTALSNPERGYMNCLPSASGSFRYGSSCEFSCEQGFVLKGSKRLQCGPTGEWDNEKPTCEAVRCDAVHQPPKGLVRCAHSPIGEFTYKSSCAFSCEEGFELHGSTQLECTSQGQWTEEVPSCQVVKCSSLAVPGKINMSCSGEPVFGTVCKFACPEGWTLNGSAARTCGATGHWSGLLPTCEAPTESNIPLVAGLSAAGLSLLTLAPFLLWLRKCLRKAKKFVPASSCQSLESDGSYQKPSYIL
Sequence of Tumor necrosis factor (Homo sapiens) (P01375 whole entry, looked up): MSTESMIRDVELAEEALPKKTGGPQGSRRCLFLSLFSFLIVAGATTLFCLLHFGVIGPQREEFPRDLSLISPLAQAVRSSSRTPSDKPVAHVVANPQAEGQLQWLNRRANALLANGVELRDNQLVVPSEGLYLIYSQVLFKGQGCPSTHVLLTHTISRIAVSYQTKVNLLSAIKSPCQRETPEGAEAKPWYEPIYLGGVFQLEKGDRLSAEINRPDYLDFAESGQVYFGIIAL

As to `O=C(Cl)C(F)(F)C(F)(F)C(F)(F)C(F)(F)C(F)(F)C(F)(F)C(F)(F)F`, the outcome in experiment [1] is “inactive”; in experiment [2], “inactive”; in experiment [3], “inactive”; in [4], “inactive”; in experiment [5], “inactive”; with CD40, CD40 (gene 958) [6], “inactive”. The result in [7], in experiment [8], in [9], in experiment [10], in experiment [11] and in experiment [12] was inactive. Moreover, the outcome in experiment [13] was “inactive”; in [14], “inactive”; in [15], “inactive”; in experiment [16] it was “inactive”; with CD38, CD38 (gene 952) it was “inactive”; in the experiment with CD40, CD40 (gene 958) [17], “inactive”. Besides, in the experiment with CD69, CD69 (gene 969), the outcome was inactive. In addition, in experiment [8], the AC50 was 20.2 µM (active) and 16.6 µM (active).

Take `O=C(O)C(F)(F)C(F)(F)C(F)(F)OC(F)(F)F`: the outcome in experiment [1] was “inactive”; in experiment [2] it was “inactive”; in [3], “inactive”; in [4], “inactive”; in experiment [5] it was “inactive”; with CD40, CD40 (gene 958) [6], “inactive”. The result in [7], in experiment [8], in experiment [9], in experiment [10], in experiment [11] and in experiment [12] was inactive. The outcome in [13] is “inactive”; in [14], “inactive”; in experiment [15], “inactive”; in experiment [16], “inactive”; in the experiment with CD38, CD38 (gene 952), “inactive”; with CD40, CD40 (gene 958) [17], “inactive”. For the same compound, in the experiment with CD69, CD69 (gene 969), the outcome was inactive.

`OC(O)C(F)(F)C(F)(F)F`: the outcome in experiment [1] was “inactive”; in [2], “inactive”; in [3], “inactive”; in experiment [4] it was “inactive”; with CD40, CD40 (gene 958) [6] it was “inactive”; in experiment [7], “inactive”. Besides, the result in experiment [8], in experiment [9], in experiment [10], in experiment [11], in experiment [12] and in [13] was inactive. The outcome in experiment [14] was “inactive”; in experiment [15], “inactive”; in experiment [16], “inactive”; in the experiment with CD38, CD38 (gene 952), “inactive”; with CD40, CD40 (gene 958) [17], “inactive”; with CD69, CD69 (gene 969) it was “inactive”.
